Laboratory results taken from PubChem BioAssay (NCI).
About 83,000 compounds went through this panel and 20% of them were active in at least one assay; those are over-represented in the sample as a whole.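 Activity criterion: percent growth below 10, measured after cells in 96-well plates were exposed to a single compound concentration for 48 hours.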 Active and inactive are the calls of the source.

Experiments:
Assay in all cases: NCI-60 one-dose screen, 48 h (100 = growth as untreated, 0 = no growth, -100 = all killed)
Details in all cases: 10 µM unless noted
SR leukemia = tested on: SR leukemia
RPMI-8226 leukemia = tested on: RPMI-8226 leukemia
OVCAR-5 ovarian = tested on: OVCAR-5 ovarian
OVCAR-4 ovarian = tested on: OVCAR-4 ovarian
SK-OV-3 ovarian = tested on: SK-OV-3 ovarian
IGROV1 ovarian = tested on: IGROV1 ovarian
OVCAR-3 ovarian = tested on: OVCAR-3 ovarian
HS 578T breast = tested on: HS 578T breast
NCI/ADR-RES ovarian = tested on: NCI/ADR-RES ovarian
T-47D breast = tested on: T-47D breast
BT-549 breast = tested on: BT-549 breast
MDA-MB-435 melanoma = tested on: MDA-MB-435 melanoma
SW-620 colon = tested on: SW-620 colon
MCF7 breast = tested on: MCF7 breast
HCT-116 colon = tested on: HCT-116 colon
KM12 colon = tested on: KM12 colon
HCC-2998 colon = tested on: HCC-2998 colon

Measured: growth

COc1cc(/C=C2\C(=O)N(Cc3ccc(Cl)cc3)c3ccccc32)cc(OC)c1OC
active: SR leukemia -5.2% | RPMI-8226 leukemia -31.7% | IGROV1 ovarian 9.22% | OVCAR-3 ovarian -49.6% | HS 578T breast -14.3% | BT-549 breast 9.56% | SW-620 colon -29.7% | MCF7 breast 8.81% | HCT-116 colon -23.4%
inactive: OVCAR-5 ovarian 65.9% | OVCAR-4 ovarian 47.7% | SK-OV-3 ovarian 79.3% | NCI/ADR-RES ovarian 21.4% | T-47D breast 32.1% | MDA-MB-435 melanoma 28.2% | KM12 colon 15.5%

CCOC(=O)c1c(C)nc2c(c1N)C(=O)C(=O)N2Cc1ccc(C(F)(F)F)cc1
inactive: SR leukemia 23.3% | RPMI-8226 leukemia 27.2% | OVCAR-5 ovarian 91.7% | OVCAR-4 ovarian 69.3% | SK-OV-3 ovarian 82.9% | IGROV1 ovarian 62.5% | OVCAR-3 ovarian 18% | HS 578T breast 65.7% | NCI/ADR-RES ovarian 17.7% | T-47D breast 44% | BT-549 breast 53.4% | SW-620 colon 35.6% | MCF7 breast 11.7% | HCT-116 colon 27.2% | HCC-2998 colon 98.1% | KM12 colon 27.8%
active: MDA-MB-435 melanoma 6.09%

N#Cc1ccc(-c2ccc3c(c2)NC(=O)/C3=C\c2ccc[nH]2)cc1
active: T-47D breast 9.73%
inactive: SR leukemia 22.2% | RPMI-8226 leukemia 101% | OVCAR-5 ovarian 43.2% | OVCAR-4 ovarian 43.3% | SK-OV-3 ovarian 62.6% | IGROV1 ovarian 66.2% | OVCAR-3 ovarian 88.8% | HS 578T breast 103% | NCI/ADR-RES ovarian 100% | MDA-MB-435 melanoma 102% | SW-620 colon 102% | MCF7 breast 15.3% | HCT-116 colon 104% | HCC-2998 colon 58.5% | KM12 colon 60.8%

CCOC(=O)N1CCN(CCCCl)CC1
inactive: SR leukemia 97.1% | RPMI-8226 leukemia 114% | OVCAR-5 ovarian 93.3% | OVCAR-4 ovarian 109% | SK-OV-3 ovarian 126% | IGROV1 ovarian 97.1% | OVCAR-3 ovarian 119% | HS 578T breast 108% | NCI/ADR-RES ovarian 102% | T-47D breast 103% | BT-549 breast 99.5% | MDA-MB-435 melanoma 103% | SW-620 colon 107% | MCF7 breast 97.7% | HCT-116 colon 93.8% | HCC-2998 colon 101% | KM12 colon 105%

CC(C)Cc1ccc(C(C)C(=O)NCc2c[nH]c3ccc(Cl)cc23)cc1 (centres undefined)
inactive: SR leukemia 80.5% | RPMI-8226 leukemia 78.5% | OVCAR-5 ovarian 98.9% | OVCAR-4 ovarian 88% | SK-OV-3 ovarian 98.9% | IGROV1 ovarian 86.9% | OVCAR-3 ovarian 95.5% | HS 578T breast 82.8% | NCI/ADR-RES ovarian 92.5% | T-47D breast 69.8% | BT-549 breast 88.8% | MDA-MB-435 melanoma 66.6% | SW-620 colon 90.9% | MCF7 breast 89.5% | HCT-116 colon 85.9% | HCC-2998 colon 103% | KM12 colon 83.5%

CC(=O)c1c(-c2ccc(OC(F)(F)F)cc2)nc2ccccn12
inactive: SR leukemia 116% | RPMI-8226 leukemia 101% | OVCAR-5 ovarian 83.1% | OVCAR-4 ovarian 100% | SK-OV-3 ovarian 97.6% | IGROV1 ovarian 88.8% | OVCAR-3 ovarian 101% | HS 578T breast 102% | NCI/ADR-RES ovarian 95.9% | T-47D breast 80.6% | BT-549 breast 91.3% | MDA-MB-435 melanoma 102% | SW-620 colon 105% | MCF7 breast 89.8% | HCT-116 colon 80.8% | HCC-2998 colon 105% | KM12 colon 97%

C=C1C(=O)O[C@H]2[C@H]1CC/C(CNC(=O)/C=C/c1ccccc1F)=C\CC[C@@]1(C)O[C@@H]21
inactive: OVCAR-5 ovarian 27.7% | SK-OV-3 ovarian 96.6% | IGROV1 ovarian 15% | HS 578T breast 58.2% | NCI/ADR-RES ovarian 77.7% | MDA-MB-435 melanoma 23.1% | HCC-2998 colon 50.4% | KM12 colon 74.2%
active: SR leukemia 8.95% | RPMI-8226 leukemia -2.96% | OVCAR-4 ovarian 9.27% | OVCAR-3 ovarian -62.7% | T-47D breast -0.591% | BT-549 breast -6.02% | SW-620 colon -54.3% | MCF7 breast -12.3%

CC(O)/C=C/C=C/C(O)CC/C=C/C(=O)NCC(C)(C)O (centres undefined)
inactive: SR leukemia 66.4% | RPMI-8226 leukemia 100% | OVCAR-5 ovarian 113% | OVCAR-4 ovarian 106% | SK-OV-3 ovarian 111% | IGROV1 ovarian 117% | OVCAR-3 ovarian 115% | HS 578T breast 99.8% | NCI/ADR-RES ovarian 109% | T-47D breast 86.2% | MDA-MB-435 melanoma 110% | SW-620 colon 118% | MCF7 breast 78.2% | HCT-116 colon 93.5% | HCC-2998 colon 90.6% | KM12 colon 102%

CC1CCN(C(=O)OCc2nc3nc(Cl)nc(N4CCOCC4)c3[nH]2)CC1
active: SR leukemia -28.6% | RPMI-8226 leukemia -29.7% | OVCAR-5 ovarian -38.2% | OVCAR-4 ovarian -54.1% | IGROV1 ovarian -68% | OVCAR-3 ovarian -92.8% | HS 578T breast -13.5% | NCI/ADR-RES ovarian -18.6% | T-47D breast -61.6% | BT-549 breast -66% | MDA-MB-435 melanoma -76.5% | SW-620 colon -55.6% | MCF7 breast -18.9% | HCT-116 colon -74.1% | HCC-2998 colon 2.05% | KM12 colon 9.43%
inactive: SK-OV-3 ovarian 62.8%

CC1(C)CCCN1CCCN1c2ccccc2Sc2ccc(Cl)cc21
inactive: SR leukemia 35.7% | RPMI-8226 leukemia 28.6% | OVCAR-5 ovarian 89.3% | SK-OV-3 ovarian 75.5% | IGROV1 ovarian 60.2% | OVCAR-3 ovarian 68.5% | HS 578T breast 76.6% | NCI/ADR-RES ovarian 61% | T-47D breast 68.5% | BT-549 breast 56.3% | MDA-MB-435 melanoma 51.5% | SW-620 colon 79.9% | MCF7 breast 45.3% | HCT-116 colon 33.3% | HCC-2998 colon 56.7% | KM12 colon 56.1%

COc1ccc(C(=O)/C=C/c2cn(Cc3ccc(Cl)cc3)c3ccccc23)cc1
inactive: SR leukemia 20.1% | RPMI-8226 leukemia 70.7% | OVCAR-5 ovarian 13.4% | OVCAR-4 ovarian 76.3% | SK-OV-3 ovarian 57.4% | IGROV1 ovarian 23.7% | OVCAR-3 ovarian 57.6% | HS 578T breast 60% | NCI/ADR-RES ovarian 38.4% | T-47D breast 48.2% | BT-549 breast 86.9% | SW-620 colon 28% | MCF7 breast 52.6% | HCC-2998 colon 59.7% | KM12 colon 32.2%
active: MDA-MB-435 melanoma -20.5% | HCT-116 colon -77.5%

COc1ccc(-c2nc(N/N=C/c3cccc(Br)c3)nc(N3CCOCC3)c2C#N)cc1
active: SR leukemia -21.3%
inactive: RPMI-8226 leukemia 35.8% | OVCAR-5 ovarian 111% | OVCAR-4 ovarian 81.2% | SK-OV-3 ovarian 97.1% | IGROV1 ovarian 89.1% | OVCAR-3 ovarian 74.6% | HS 578T breast 68% | NCI/ADR-RES ovarian 83.3% | T-47D breast 77% | BT-549 breast 100% | MDA-MB-435 melanoma 87.9% | SW-620 colon 14% | MCF7 breast 59.3% | HCT-116 colon 32.9% | HCC-2998 colon 75.4% | KM12 colon 44.2%

COc1ccc(-c2nn(Cc3ccccc3)c3c2-c2oncc2CC3)cc1OC
inactive: SR leukemia 63.2% | RPMI-8226 leukemia 98.5% | OVCAR-5 ovarian 103% | OVCAR-4 ovarian 86.8% | SK-OV-3 ovarian 137% | IGROV1 ovarian 124% | OVCAR-3 ovarian 113% | NCI/ADR-RES ovarian 82.6% | T-47D breast 84.8% | BT-549 breast 92.7% | MDA-MB-435 melanoma 95.2% | SW-620 colon 118% | MCF7 breast 87.7% | HCT-116 colon 107% | HCC-2998 colon 107% | KM12 colon 99.6%

CCN(CC)CCOC(COc1cc(C)cc(C)c1)COc1cc(C)cc(C)c1
inactive: OVCAR-5 ovarian 55.6% | OVCAR-4 ovarian 50.9% | SK-OV-3 ovarian 67.1% | IGROV1 ovarian 12.6% | OVCAR-3 ovarian 58.4% | HS 578T breast 61.6% | NCI/ADR-RES ovarian 41.5% | T-47D breast 18.8% | BT-549 breast 50.9% | MDA-MB-435 melanoma 19.5% | SW-620 colon 24.1% | MCF7 breast 17.5% | HCC-2998 colon 16.8% | KM12 colon 31.7%
active: SR leukemia -20.8% | RPMI-8226 leukemia 0.427% | HCT-116 colon 7.06%

CN1CCN(CCCOc2ccc3ncnc(Nc4ccc(Oc5cccc(C(F)(F)F)c5)c(Cl)c4)c3c2)CC1
active: SR leukemia 4.03% | RPMI-8226 leukemia -21.6% | OVCAR-5 ovarian 5.84% | OVCAR-4 ovarian 2.72% | IGROV1 ovarian -53.7% | MDA-MB-435 melanoma -82% | SW-620 colon -71.6% | MCF7 breast -28.7% | HCT-116 colon -62% | HCC-2998 colon -66.2% | KM12 colon -3.45%
inactive: SK-OV-3 ovarian 21.4% | OVCAR-3 ovarian 30.2% | HS 578T breast 26.8% | NCI/ADR-RES ovarian 34.8% | T-47D breast 19.2% | BT-549 breast 69.9%

O=C(Nc1nc2ccc(S(=O)(=O)Nc3ccc(C4(C(F)(F)F)CC4)cc3)cc2[nH]1)c1cnccn1
active: OVCAR-3 ovarian -18.6% | MDA-MB-435 melanoma -29.8% | KM12 colon 9.67%
inactive: SR leukemia 20% | RPMI-8226 leukemia 30.3% | OVCAR-5 ovarian 56.8% | OVCAR-4 ovarian 46.1% | SK-OV-3 ovarian 58% | IGROV1 ovarian 40.3% | HS 578T breast 17.6% | NCI/ADR-RES ovarian 21% | T-47D breast 31.7% | BT-549 breast 44.6% | SW-620 colon 18.5% | MCF7 breast 18.2% | HCT-116 colon 26.2%

O=C(/C=C/c1ccc[nH]1)c1ccc(-n2ccc(C(F)(F)F)n2)cc1
inactive: SR leukemia 28.4% | OVCAR-5 ovarian 89% | OVCAR-4 ovarian 97.7% | SK-OV-3 ovarian 114% | IGROV1 ovarian 103% | HS 578T breast 100% | NCI/ADR-RES ovarian 88.3% | T-47D breast 94.7% | MDA-MB-435 melanoma 99.5% | SW-620 colon 102% | MCF7 breast 72.2% | HCT-116 colon 87.3% | HCC-2998 colon 54.7%
active: RPMI-8226 leukemia -19.3% | OVCAR-3 ovarian 0.498% | BT-549 breast -45.3% | KM12 colon 1.59%

COc1ccc(C(O)c2cc3c(N)c(C(=O)Nc4cccc(OC)c4)sc3nc2C)cc1 (centres undefined)
active: SR leukemia 2.51% | RPMI-8226 leukemia 6.06% | OVCAR-3 ovarian 0.638% | MDA-MB-435 melanoma -9.54% | HCT-116 colon 5.98% | HCC-2998 colon 5.05% | KM12 colon 2.91%
inactive: OVCAR-5 ovarian 23% | OVCAR-4 ovarian 36.5% | SK-OV-3 ovarian 19.5% | IGROV1 ovarian 15.4% | HS 578T breast 23.7% | NCI/ADR-RES ovarian 13.7% | T-47D breast 62.8% | BT-549 breast 26.5% | SW-620 colon 19.9% | MCF7 breast 17.8%
